PubChem BioAssay (NCATS)
Results filed as inconclusive are left out. Unmarked numbers belong to inactive results. Calls follow the shape of the dose curve; as a rule, active = well fitted inhibition curve with a large enough effect; inconclusive = small, poorly fitted or top-dose-only effect; inactive = no such curve, though single readings can be large or run the other way. Peptide text beside a SMILES is read from it.

Target: Retinaldehyde dehydrogenase 3 (Homo sapiens) (UniProt P47895)
Assay: qHTS for Inhibitors of the Aldehyde Dehydrogenase Family (ALDH1A3) Primary screen (AID 2061315);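 also: plate controls were DMSO vehicle for no effect and reference inhibitor for full effect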
Settings: ALDH inhibition qHTS; series mostly up to 56 µM; activity change, negative = inhibition: at the top concentration

Structure (SMILES) | activity change, negative = inhibition
NC(=O)Nc1cc(-c2cccc(F)c2)sc1C(=O)NC1CCCNC1 (stereo not drawn) | 9.51%
CC(=O)NC(Cc1ccccc1)C(=O)NC(C(=O)O)C(C)C (stereo not drawn) (Ac-Phe-Val-OH; configuration not given here) | -14%
CCC(NC(=O)CC(NC(=O)C(CO)NC(=O)C(CC)NC(=O)c1ccc[nH]1)c1ccccc1)C(=O)O (stereo not drawn) | 12.4% [at 16.9 µM]
C[C@]1(CO)CCC[C@]2(C)C3=C(CCC12)COC3 (stereo partly drawn) | 0.792%
CCOC(=O)[C@H](CCc1ccccc1)N[C@@H](C)C(=O)N1C2CCCCC2C[C@H]1C(=O)O (stereo partly drawn) | -16.5%
CC1(C)O[C@H]2CC(=O)OC[C@@]23C1=C(O)C(=O)[C@]1(C)C3CC[C@@]2(C)[C@H](c3ccoc3)OC(=O)[C@H]3O[C@]321 (stereo partly drawn) | 8.91% [at 28 µM]
C/C(=C/CO)CC[C@@H]1[C@@]2(C)CCC[C@](C)(C(=O)O)C2CC[C@@]1(C)O (stereo partly drawn) | 1.51%
O=C(N[C@@H]1CCCc2c1cnn2-c1ccc(F)cc1F)c1ccccn1 | -3.59%
COC(=O)C1=COC(O[C@@H]2O[C@H](COC(=O)/C=C/c3ccc(O)cc3)[C@@H](O)[C@H](O)[C@H]2O)C2C(CO)=CCC12 (stereo partly drawn) | -21.4% [at 28 µM]
C=C1C(OC(C)=O)C(=O)C2C(C)(C)C(OC(C)=O)CCC2(C)C1CC(OC(C)=O)/C(C)=C/COC(C)=O (stereo not drawn) | 2.78% [at 28 µM]
Nc1ncnc2c1c(-c1ccc(Cl)cc1)nn2-c1cccc(-c2cnnn2Cc2cccc(-c3ccccc3)c2)c1 | 7.57%
CCCCc1ccc(NS(=O)(=O)c2ccc(F)cc2)cc1 | 5.84%
CC(C)=CCC(O)[C@](C)(O)C1[C@H](O)C[C@@]2(C)C3CC=C4C(C[C@H](O)[C@@H](O[C@@H]5O[C@H](CO)[C@@H](O)[C@H](O)[C@H]5O)C4(C)C)[C@]3(C)C(=O)C[C@]12C (stereo partly drawn) | -10.5% [at 16.9 µM]
